From PubChem
This is a sample that favours compounds with a hit; in the whole collection about 19% have one here.
IL-1B inflam inh = blocks inflammasome-driven IL-1 beta release; AID 743279; THP-1 LPS/ATP IL-1B secretion, AlphaLISA, 16 h; stronger effect = lower value; activity change, % at 57.5 µM; 4.7% of 360,000 active; in the data active means activity change below about -50%; inconclusive means mostly about -30% to -49%; further: on the % scale 0 is the no-effect control and ±100 the full control effect
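Secreted IL-1B measured by AlphaLISA bead assay after 16 h compound exposure of THP-1 cells; compounds (final up to 57.5 uM) added 1 h before LPS (250 ng/mL) and ATP (1.25 mM) stimulation; lower signal means less secretion.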
DT40 TDP1 CPT = growth inhibition of DT40 Tdp1-/-;hTDP1 cells with camptothecin (screen for TDP1 inhibitors); chicken DT40 Tdp1-/-;hTDP1 cells + 20 nM CPT, ATP luminescence, 48 h; Potency, µM (doses to about 46.2 µM), for inactives: at the highest dose activity change, negative = growth inhibition, actives largely listed as inhibitors; 12% of 420,000 active; further: potency means the concentration at half of the fitted maximal effect; on the % scale 0 is the no-effect control and ±100 the full control effect; nearly all actives have a fitted effect of over 55% in size
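Chicken DT40 Tdp1-/- cells stably complemented with human TDP1 were seeded at 400 cells/well in medium containing 20 nM camptothecin, exposed to pin-transferred compounds, and grown at 37 °C for at least 48 hr. Viability was read as ATP luminescence.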
TDP1 cell noCPT = qHTS for Inhibitors of human tyrosyl-DNA phosphodiesterase 1 (TDP1): qHTS in cells in absence of CPT | DT40 Tdp1-/- hTDP1 cells, no CPT, ATP luminescence, 48 h | Potency, µM (highest dose often 46.2 µM), for the others: at the top dose activity change, negative = growth inhibition, usual class: inhibitors | 15% of 420,000 active; further: potency means the concentration at half of the fitted maximal effect; on the % scale 0 is the no-effect control and ±100 the full control effect; nearly all actives have a fitted effect of over 55% in size
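DT40 Tdp1-/-;hTDP1 cells, no CPT (DMSO vehicle only), 400 cells/well; compounds pin-transferred; ≥48 hr, 37 °C; CellTiter-Glo 30 min RT dark, luminescence read.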
ASM inhibitor = blocks human secretory acid sphingomyelinase. 0.006% of 340,000 active. Potency, µM (top dose mostly 57.5 µM), without a hit: at the top dose activity change, negative = inhibition, most hits filed as inhibitors. P17405. placental ASM, HMU-PC fluorogenic substrate, 60 min; further: potency means the concentration at half of the fitted maximal effect
Target sequence (P17405 47-631 limits assumed): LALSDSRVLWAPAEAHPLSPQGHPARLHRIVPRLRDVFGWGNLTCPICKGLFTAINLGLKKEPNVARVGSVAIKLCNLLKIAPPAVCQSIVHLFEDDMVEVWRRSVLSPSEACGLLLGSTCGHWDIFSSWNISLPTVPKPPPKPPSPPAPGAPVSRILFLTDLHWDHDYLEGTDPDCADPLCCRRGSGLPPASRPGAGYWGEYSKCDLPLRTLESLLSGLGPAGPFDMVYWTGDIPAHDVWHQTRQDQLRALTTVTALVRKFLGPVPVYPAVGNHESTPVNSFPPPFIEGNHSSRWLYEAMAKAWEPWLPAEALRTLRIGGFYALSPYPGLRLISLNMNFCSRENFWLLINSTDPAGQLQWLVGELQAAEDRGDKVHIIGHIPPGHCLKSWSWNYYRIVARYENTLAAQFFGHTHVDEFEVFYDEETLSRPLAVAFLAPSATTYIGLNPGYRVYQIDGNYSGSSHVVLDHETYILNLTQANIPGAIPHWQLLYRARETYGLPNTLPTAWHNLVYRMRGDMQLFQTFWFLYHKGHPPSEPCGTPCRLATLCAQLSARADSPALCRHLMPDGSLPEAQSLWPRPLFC
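HMU-PC0 cleavage (9 uM final) by human placental ASM, 60 min at 37 °C following 10 min compound exposure at RT; stopped at pH 10, fluorescence Ex 386/Em 447 nm.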
TGFb inhibitor = TGF-b pathway inhibition. HepG2 CAGA-GFP TGF-b/SMAD3 reporter, GFP fluorescence, 18 h; TGF-beta stimulated, 500 pg/mL final. Potency, µM (doses to about 46.1 µM), without a hit: at the highest dose activity, negative = inhibition, hits mostly inhibitors. 1.2% of 410,000 active. AID 588855; further: potency means the concentration at half of the fitted maximal effect; on the % scale 0 is the no-effect control and ±100 the full control effect; nearly all actives have a fitted effect of over 65% in size
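Using HEPG2 CAGA-GFP reporter cells at 1000 cells/well, we pinned test compounds, stimulated with recombinant TGF-beta (500 pg/mL final) and measured total well GFP after 18 h.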
HepG2 tox = kills HepG2 cells in TGF-b inhibitor counter-screen | HepG2 CAGA-GFP viability, ATP luminescence, 18 h | Potency, µM (titrated, usually from 46.1 µM), for inactives: at the top dose activity change, negative = cytotoxicity, actives largely listed as cytotoxic | 0.76% of 410,000 active | AID 588856; further: potency means the concentration at half of the fitted maximal effect
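HepG2 CAGA-GFP cells (1000/well, DMEM with 1% FBS) received compound, then TGF-beta at 500 pg/mL final, and were incubated 18 hours at 37 degrees C. Viability was read by CellTiter-Glo luminescence. Media-only wells were set as complete cell-killing and DMSO as no toxicity.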
An asterisk follows results filed as active; i = inactive; ? = inconclusive; · = no result given; ! = not confirmed by another sample; [ ] = dose if it differs, or a comment. Unless noted, the call rests on the fitted dose curve; in most records, active means well fitted curve in the direction sought with a large enough effect; inconclusive means small, poorly fitted or top-dose-only effect, or another doubt; inactive means no such curve, though single readings can be large; an effect the other way counts as inactive or inconclusive.

SMILES	IL-1B inflam inh	DT40 TDP1 CPT	TDP1 cell noCPT	ASM inhibitor	TGFb inhibitor	HepG2 tox
COc1ccc(-c2c[n+]3c4n2CCCCC4=C(c2ccccc2)C3)cc1	?	3.3µM*	5.2µM*	492%	?	-33%
COc1ccc(Cl)cc1NC(=O)CN(C)C(=O)c1cc2c(s1)CCCC2	?	?	?	-7%	-4%	-12%
CCOc1ccccc1N1CCN(C(=O)CCCN2C(=O)c3cccc4cccc(c34)C2=O)CC1	-16	21µM*	21µM*	-5%	0%	-10%
CCn1cc(CN2CCCC(C(=O)c3ccc(-c4ccccc4)cc3)C2)cn1 (stereo unspecified)	-90*	?	26µM*	0%	-29%	-28%
CCc1ccc(-n2nc3ccc(NC(=O)c4cc(Cl)c(OC)c(Cl)c4)cc3n2)cc1	·	?	?	·	-2%	2%
COc1ccc(C2(CNC(=O)/C=C\c3ccco3)CCCC2)cc1OC	13	18µM*	29µM*	-2%	-7%	-2%
Cc1ccc2c(c1)-c1c(cnn1CC(=O)N1CCN(c3cc(C)ccc3C)CC1)CO2	·	?	18µM*	·	-16%	0%
CCc1ccc(C2CC(=O)c3c([nH]c(C(=O)OCC4CCCCC4)c3C)C2)cc1 (stereo unspecified)	·	-25%	?	·	10%	8%
Clc1ccc(Nc2nc(N3CCOCC3)nc(N3CCOCC3)n2)cc1Cl	-28	?	9.2µM*	-7%	-14%	-6%
COc1ccc(C(C(=O)NCc2ccccc2)N(Cc2ccco2)C(=O)c2cnccn2)cc1 (stereo unspecified)	0	?	?	-1%	15%	-1%
Cc1oc2cc3oc(=O)c(CC(=O)NCc4ccccc4)c(C)c3cc2c1C	·	6.5µM*	8.2µM*	·	-5%	0%
COc1ccc(NC(=O)N(Cc2cccnc2)Cc2ccccc2Cl)c(OC)c1	-25	18µM*	?	1%	-2%	-21%
CC(C)(C)c1ccc(C(=O)NC(=S)Nc2nc3c(s2)CCCC3)cc1	?	26µM*	29µM*	-3%	-6%	-26%
CCCC(=O)NCCc1nc2ccccc2n1CC(=O)c1ccccc1	5	-11%	-6%	-3%	-9%	-43%
Cc1ccc([N+](=O)[O-])cc1S(=O)(=O)N(C(=O)c1ccncc1)c1ccc2oc3c(c2c1)CCCC3	-1	-15%	-11%	59%	?	-15%
C/C(=N\Nc1nc(-c2ccccc2)cs1)c1cccs1	-26	?	?	·	14%	-3%
Cc1ccc(OCc2cc(C(=O)N3CCN(c4ccccc4)CC3)no2)cc1C	i	-7%	-16%	0%	-17%	-24%
COc1[nH]c(/N=C/c2ccco2)c(C#N)c1C#N	·	16µM*	?	·	7%	-13%
C[C@@H]1COC(=O)[C@H](Cc2ccc(F)cc2)C/C=C\C[C@@H](CC(=O)NCCO)C(=O)N1	6	-1%	-10%	5%	5%	6%
CC(C)(Oc1ccc(Br)cc1)C(=O)Nc1cc(-c2nc3ccccc3[nH]2)ccc1Cl	·	·	·	·	?	-25%
CCOc1ccc(N(CC(=O)NN=C2CCN(C)CC2)S(=O)(=O)c2ccc(Br)cc2)cc1	39	?	-21%	1%	-9%	-14%
COc1cccc(NC(=O)C2(C)CCN2Cc2ccccc2OC(F)F)c1 (stereo unspecified)	-13	21µM*	16µM*	·	-14%	-17%
O=C(NC1CC1)C1CCN(c2ncnc3c2sc2cccc(F)c23)CC1	-17	23µM*	16µM*	8%	-30%	-22%
CC1(OC(=O)CCc2ccccc2)C(=O)C=C2C=C(c3ccc(C#N)cc3)N(c3ccccc3)C=C2C1=O (stereo unspecified)	9	?	13µM*	45%	-8%	-77%
O=C(O)c1sc2cc(C(F)(F)F)cnc2c1-c1ccccc1	0	-10%	-12%	8%	-3%	-27%
SMILES	IL-1B inflam inh	DT40 TDP1 CPT	TDP1 cell noCPT	ASM inhibitor	TGFb inhibitor	HepG2 tox
CC(=O)NC(CC(=O)OC(C)C(=O)Nc1ccc(Cl)cn1)c1ccccc1 (stereo unspecified)	3	-3%	-12%	3%	-15%	-26%
CCCC(=O)NC(c1ccco1)c1cc([N+](=O)[O-])c2cccnc2c1O (stereo unspecified)	90	-7%	-22%	-3%	-24%	-41%
O=C(NCCCN1CCN(c2ccc(F)cc2)CC1)NC12CC3CC(CC(C3)C1)C2	?	16µM*	21µM*	-1%[11.5 µM]	4%	-11%
NS(=O)(=O)c1ccc(CNC(=O)C(Cc2ccccc2)NS(=O)(=O)c2ccccc2F)cc1 (stereo unspecified)	0	-19%	-7%	1%	-12%	-11%
CCCNC(=O)c1cccc(Cn2nc(C)c(Br)c2C)c1	-10	16µM*	21µM*	5%	4%	-6%
COc1ccc(S(=O)(=O)N2CCC(C(=O)NCCC(=O)Nc3cccc(Cl)c3)CC2)cc1	?	?	?	2%	-6%	-12%
COC(C[C@@H]1O[C@H]1C(=O)COCc1ccccc1)OC	15	16µM*	21µM*	1%	0%	-40%
CCC(C)c1ccccc1N1CC(C(=O)N2CCN(C(=O)c3ccco3)CC2)CC1=O (stereo unspecified)	-14	-1%	6%	0%	0%	-8%
Nc1cc(Oc2cccnc2)cc([N+](=O)[O-])c1	-2	-20%	?	-3%	2%	21%
CC1(C)CCC(=O)N2CC[C@H]3C[C@H](OC(=O)Nc4ccc5c(c4)OCO5)C[C@@H]1[C@H]32	-15	?	?	4%	-3%	4%
COc1ccc(OC)c(NC(=O)c2cc3n(n2)C(C(F)(F)F)CC(c2ccc4c(c2)OCO4)N3)c1 (stereo unspecified)	-61*	?	?	-30%	12%	-35%
Cc1cc(C)nc(N/N=C/c2cccc([N+](=O)[O-])c2)n1	7	-21%	-24%	1%	3%	-1%
CC(C)C(=O)N1CCC2(CC1)Oc1ccc(F)cc1C(=O)C21CC(c2ccc(Cl)cc2)=NO1 (stereo unspecified)	-67*	?	?	-8%	12%	-3%
CCN1C(=O)/C(=C\c2cn(-c3ccccc3)nc2-c2cccnc2)SC1=S	9	15µM*	?	-2%	0%	6%
CCCCN(C(=O)CSc1nnc(-c2ccc(OC)cc2)n1CC)c1c(N)n(Cc2ccccc2)c(=O)[nH]c1=O	-60*	-4%	-19%	1%	-9%	-9%
